In the library only some 7.3% were active in any assay of this set; here they are far more common.
SMN2 splice enh: SMN2 splice variant enhancement; Potency, µM (highest dose often 46.1 µM), for the others: at the highest dose activity change, positive = activation, usual class: activators; HEK293 SMN2-luciferase splicing reporter, luminescence, 30-36 h; 210,000 compounds, 2.8% hits; AID 1458; note: % of control where 0% means no effect; nearly all actives have a fitted effect of over 55% in size
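HEK293 cells carry an SMN2 […]–luciferase reporter in which exon 7 inclusion puts luciferase in frame. Cells were plated 10-12 h before compound addition, then incubated 30-36 h at 37C. ONE-Glo luminescence was read; sodium butyrate at 4.5 mM final served as control.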
Rab9 promoter act: activators of Rab9 promoter; Huh7 Rab9 promoter-luciferase reporter, luminescence, 24 h; Potency, µM (highest dose often 9.22 µM), inactives show at the highest dose activation, negative = inhibition, actives largely listed as activators; 320,000 compounds, 2.8% hits; AID 485297; note: % of control where 0% means no effect; nearly all actives have a fitted effect of over 60% in size
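Luminescence read-out: Huh7 cells stably expressing Rab9-luciferase, treated 24 h with compound at 37 °C, then lysed with luciferase reagent for 10 min at ambient before reading.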
ELG1 genotox: induces genotoxicity in HEK293T cells with luciferase-tagged ELG1; HEK293T ELG1-luciferase reporter, luminescence, 16 h; Potency, µM (highest dose often 46 µM), without a hit: top-dose activity change, positive = activation, actives largely listed as activators; 330,000 compounds, 1.3% hits; note: % of control where 0% means no effect; nearly all actives have a fitted effect of over 60% in size
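DMSO vehicle served as control against compound-treated ELG1-luciferase HEK293T cells; exposure lasted 16 hr at 37 °C and 5% CO2, followed by ONE-Glo luminescence detection after 30 min.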
KinaseGlo FLuc: counter-screen: inhibitors of Kinase-Glo firefly luciferase. Q27757. Kinase-Glo luciferase, ATP luminescence, 8 min. Potency, µM (doses to about 38.3 µM), for inactives: top-dose activity change, negative = inhibition, actives largely listed as inhibitors. 200,000 compounds, 0.28% hits. AID 1379; note: % is set by controls: 0 for no effect and ±100 for the full control effect; nearly all actives have a fitted effect of over 60% in size
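Compounds were added to a substrate mix at pH 7.2 (50 mM imidazole, 10 uM ATP, within the enzyme's linear range), followed by Kinase-Glo detection reagent; luminescence was measured after 8 minutes at ambient temperature.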
FLuc counter: inhibits or activates purified firefly luciferase, miR-21 counter-screen. AID 588342. purified FLuc, Km substrates, luminescence inhibition. Potency, µM (highest dose often 57.5 µM), for inactives: top-dose activity change, negative = inhibition, actives largely listed as inhibitors. 360,000 compounds, 6.9% hits;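 note: plate controls were vehicle for no effect and reference inhibitor for full effect; nearly all actives have a fitted effect of over 55% in size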
Target sequence (P08659 whole entry, looked up): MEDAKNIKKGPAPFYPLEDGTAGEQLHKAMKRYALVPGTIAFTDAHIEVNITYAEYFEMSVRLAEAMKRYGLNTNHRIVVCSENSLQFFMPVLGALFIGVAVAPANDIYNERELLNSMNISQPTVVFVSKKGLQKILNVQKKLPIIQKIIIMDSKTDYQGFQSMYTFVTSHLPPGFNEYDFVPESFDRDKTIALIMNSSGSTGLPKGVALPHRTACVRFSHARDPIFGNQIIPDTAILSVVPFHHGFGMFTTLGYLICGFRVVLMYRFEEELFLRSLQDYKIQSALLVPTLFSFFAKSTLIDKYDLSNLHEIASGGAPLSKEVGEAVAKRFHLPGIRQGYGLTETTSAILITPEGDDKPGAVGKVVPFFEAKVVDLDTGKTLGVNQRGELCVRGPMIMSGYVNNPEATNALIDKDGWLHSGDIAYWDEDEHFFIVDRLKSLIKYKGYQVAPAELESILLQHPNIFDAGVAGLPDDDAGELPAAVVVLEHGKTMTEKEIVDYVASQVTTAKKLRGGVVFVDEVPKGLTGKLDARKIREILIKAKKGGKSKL
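Purified P. pyralis luciferase, 10 nM final, with Km-level 10 uM D-luciferin and 10 uM ATP in 50 mM Tris acetate pH 7.5, 10 mM Mg acetate, 0.01% Tween-20, 0.05% BSA; 6-point qHTS titration about 60 µM downward; luminescence read.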
NPC1 promoter act: NPC1 promoter activation; Huh7 NPC1 promoter luciferase reporter, 24 h; Potency, µM (series often up to 9.22 µM), without a hit: at the top dose activation, usual class: activators; 320,000 compounds, 2.4% hits; AID 485313; note: % of control where 0% means no effect; nearly all actives have a fitted effect of over 60% in size
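Huh7 cells stably carrying NPC1 promoter–luciferase, plated in Opti-MEM with 10% FBS for 2 h, were exposed to compound in DMSO for 24 h at 37 °C; luciferase reagent was added for 10 min and luminescence read.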
* marks the source's active call; other numbers are inactive results; ? = inconclusive; . = no result given; [ ] = dose if it differs, or a comment. Calls come from the whole dose curve; as a rule, active = well fitted curve in the direction sought with a large enough effect; inconclusive = small, poorly fitted or top-dose-only effect, or another doubt; inactive = no such curve, though single readings can be large; an effect the other way counts as inactive or inconclusive. Potency is the fitted concentration of half-maximal effect.

SMILES	SMN2 splice enh	Rab9 promoter act	ELG1 genotox	KinaseGlo FLuc	FLuc counter	NPC1 promoter act
O=C(Nc1ccc(N2CCN(C(=O)c3ccco3)CC2)cc1)c1cccs1	-3%	-2%	0%	-5%	-12%	2%
O=C(Cc1cccs1)Nc1ccccc1NC(=O)Cc1cccs1	29%	-2%	-2%	-2%	0%	-1%
Cn1cccc1C(=O)NCc1ccc(Cl)cc1	.	3%	0%	.	0%	10%
COc1cccc(NC(=O)c2csc3c2CCCC3)c1	14µM*	?	?	-12%	9.5µM*	?
Oc1cccc(/C=C/c2ccc3cccc(O)c3n2)c1	.	13%	?	.	1.5µM*	?
O=C(CCCN1CCC(c2ccccc2)C1)c1ccc2c(c1)OCCO2 (stereo unspecified)	13%	-4%	-8%	0%	3%	-1%
C/C(=N\NC(=O)c1c(Br)cnn1C)c1ccc(NC(=O)c2ccc(F)cc2)cc1	?	2%	16µM*	-2%	4%	12%
O=C(Nc1ccc2[nH]ccc2c1)c1ccccc1	.	1.4µM*	?	.	3.4µM*	0.56µM*
c1ccc2c(c1)CNC1(CCCCC1)C2	-3%	-2%	-13%	0%	2%	0%
O=C(Cc1cccs1)N/N=C/c1ccccc1	.	23%	12%	.	?	5%
CC(=O)n1cc(/C=N/NC(N)=S)c2ccccc21	?	-1%	18%	7%	0%	0%
CC(C)C(C)(C#N)NC(=O)CSc1nnc(C(F)(F)F)n1C (stereo unspecified)	?	9%	-3%	-1%	7%	1%
O=C(/C=C/c1ccc(F)cc1)NC(=S)Nc1ccccc1O	.	22%	10%	.	-10%	?
Cc1ccccc1N1C(S)=C(C#N)C(=O)NC1c1ccco1 (stereo unspecified)	.	-2%	3%	-3%	-6%	-4%
Cc1ccccc1-c1cc2nc(-c3ccc([N+](=O)[O-])cc3)cc(=O)n2[nH]1	.	-2%	1%	1%	?	-3%
O=S(=O)(c1ccc(F)cc1)n1ccc(-c2cccc(OCc3c(F)cccc3Cl)c2)n1	-11%	0%	-6%	2%	0%	-5%
O=C(Nc1ccccn1)c1cc2ccccc2o1	0.71µM*	0.56µM*	?	8.9µM*	0.3µM*	?
CC(C)CN(C(=O)COC(=O)c1c2c(nc3ccccc13)CCC2)c1c(N)n(Cc2ccccc2)c(=O)[nH]c1=O	.	6%	-4%	.	1%	-2%
CCCCNC(=O)Nc1ccccc1C(=O)NCCC	4%	0%	0%	-1%	-15%	-4%
COc1ccc(CN2CCOCC2)c(C)c1C	-13%	2%	-6%	-3%	-1%	-1%
CC1=C(C(=O)OCc2ccccc2)C(c2cccc(Cl)c2Cl)NC(=O)N1CCCCCC(=O)O (stereo unspecified)	.	0%	5%	.	0%	4%
CC(C)c1ccc(C(=O)Nc2cccnc2)cc1	.	?	5.2µM*	.	3.4µM*	1.6µM*
COc1cc(/C=C2\SC(=S)N(CC(=O)O)C2=O)ccc1OS(=O)(=O)c1ccc(C)cc1	.	-13%	1%	.	-16%	6%
Cc1nn(-c2ccccn2)c2c1-c1nc(N3CCOCC3)ncc1CC2	-27%	10%	2%	-1%	-10%	6%
CCOc1ccc(-c2cccc(NS(=O)(=O)c3ccc([N+](=O)[O-])cc3)c2)nn1	.	-1%	-1%	.	5%	3%
SMILES	SMN2 splice enh	Rab9 promoter act	ELG1 genotox	KinaseGlo FLuc	FLuc counter	NPC1 promoter act
CCN1C(=O)c2cccc3c(S(=O)(=O)Nc4ccccc4)ccc1c23	20µM*	-5%	?	-2%	-5%	-5%
CCN1CCc2c(sc(NC(=O)C3COc4ccccc4O3)c2C(N)=O)C1 (stereo unspecified)	.	?	18µM*	.	-3%	?
COc1ccc(-c2nnc(SCC(=O)Nc3ccccc3OC)o2)cc1	11µM*	1.6µM*	?	0%	27µM*	2.8µM*
Nc1nc2c(C(=O)N3CCOCC3)nnn2c2ccccc12	.	3.2µM*	?	.	12µM*	3.2µM*
COc1ccccc1NS(=O)(=O)c1ccc2oc(SC3CCOC3=O)nc2c1 (stereo unspecified)	15%	1%	0%	1%	1%	-7%
CCCCNC(=O)c1cc(-c2ccc(F)cc2)on1	25µM*	4µM*	?	2%	9.5µM*	3.5µM*
Cc1cc2oc(C(=O)Nc3cccnc3)c(C)c2cc1C	-13%	?	13µM*	1%	?	?
COc1ccccc1[C@@H]1C(c2ccc(F)cc2)=NN(c2ccc(Br)cc2)[C@H]1C(=O)N1CCOC1=O	.	.	.	3%[39.9 µM]	.	.
CCN(CC)c1ccc(NC(=O)c2cc3c(OC)cccc3[nH]2)cc1	.	5%	-1%	.	7.6µM*	-3%
COc1cc(OC)cc(-c2c(C#Cc3ccsc3)c3cc(-c4ccc(CN5CCOCC5)cc4)ccc3n2C)c1	.	.	1%	.	.	.
Cc1ccc2nc(-c3cccs3)oc(=O)c2c1	-1%	-2%	-3%	-7%	9.5µM*	-1%
Cc1ccccc1-c1nc(-c2ccc(Br)o2)no1	.	2.2µM*	?	.	3.4µM*	1.8µM*
Cc1cn2c(=O)cc(COC(=O)c3cccc(NC(=O)COc4ccccc4Cl)c3)nc2s1	.	.	.	.	4.8µM*	.
CCCn1cnc2cc(NCc3cccs3)ccc21	.	?	?	.	19µM*	?
CN(C(=O)c1cc(-c2ccccc2)on1)C1CCCCC1	.	2.8µM*	?	.	8.5µM*	1.3µM*

Screens deposited in PubChem BioAssay by National Center for Advancing Translational Sciences (NCATS).
